SENP8 block-1: SENP8 protease inhibitors, primary screen, biochemical, luminescence. 330,000 tested, 1.2% active. AID 2540, 2010. purified SENP8, Z-RLRGG-aminoluciferin cleavage. inhibition, % at 10 µM. Sentrin-specific protease 8 (Homo sapiens), Q96LD8; in the data active = inhibition above about 50%
PPC-1+TRAIL kill: compounds killing PPC-1 cancer cells with TRAIL present, primary screen, TRAIL potentiator project, ATPLite luminescence, uHTS | cell killing (% activity), % at 4 µM or 5 µM | 220,000 tested, 0.41% active | PPC-1 cells + TRAIL, ATPLite viability luminescence;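 active = cell killing above 50% in the first pass at 4 µM, then a duplicate retest at 5 µM averaging 50% or more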;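 also: plate controls were cells with TRAIL plus DMSO for no effect and medium-only wells lacking cells for full effect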
SENP6 block: SENP6 protease inhibitors, primary screen, biochemical, luminescence, uHTS; AID 2599, 2010; inhibition, % at 10 µM; 330,000 tested, 1.8% active; Recombinant SENP6 catalytic domain, aminoluciferin luminescence; Sentrin-specific protease 6 (Homo sapiens), Q9GZR1;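 active = inhibition above about 50% at the single tested dose, limit read from the data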;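 also: plate controls were DMSO wells with enzyme for no effect and DMSO wells lacking enzyme for full effect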
SENP8 block-2: human SENP8 protease inhibitors, primary screen, biochemical, fluorescence, Nedd8 protein substrate, uHTS | inhibition, % at 20 µM | AID 602440, 2012 | recombinant SENP8 | 360,000 tested, 0.64% active; in the data active = inhibition mostly above about 40%, no sharp cut-off; inactive = mostly below about 27%
SENP7 inh: SENP7 protease inhibitors, primary screen, biochemical, luminescence, uHTS | Sentrin-specific protease 7 (Homo sapiens), Q9BQF6 | recombinant SENP7, Z-RLRGG-aminoluciferin luminescence, 40 min | inhibition, % at 5 µM | 330,000 tested, 1.5% active | AID 434973, 2010;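 active = inhibition above about 50% at the single test dose, limit read from the data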;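 also: plate controls were DMSO with enzyme for no effect and no enzyme buffer wells for full effect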
Target sequence (Q9BQF6 706-1050 limits assumed): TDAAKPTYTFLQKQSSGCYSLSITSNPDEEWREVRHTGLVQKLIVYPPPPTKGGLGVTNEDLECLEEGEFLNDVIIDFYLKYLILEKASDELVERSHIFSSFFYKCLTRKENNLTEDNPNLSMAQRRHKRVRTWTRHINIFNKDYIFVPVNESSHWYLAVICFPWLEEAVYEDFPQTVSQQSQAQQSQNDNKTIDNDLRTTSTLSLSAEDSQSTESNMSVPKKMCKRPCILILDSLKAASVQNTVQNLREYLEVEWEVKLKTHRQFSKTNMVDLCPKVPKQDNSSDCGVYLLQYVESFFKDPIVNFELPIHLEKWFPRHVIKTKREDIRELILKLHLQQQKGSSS
TRAIL sens C8: viability loss with TRAIL in NB7+C8 cells, primary screen, TRAIL sensitizer project, cell-based, ATPlite luminescence; 360,000 tested, 1% active; AID 624354, 2012; inhibition (viability loss, TRAIL sensitization), % at 10 µM;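 active = compounds causing at least 50% loss of cell viability in the single-dose screen, relative to plate controls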
SENP8 confirm: SENP8 protease inhibitors, retest, confirmation, biochemical, luminescence, single concentration | shares compounds with SENP7 inh | Recombinant SENP8, Z-RLRGG-aminoluciferin luminescence, 60 min | inhibition, % at 12.5 µM | 6,200 tested, 40% active;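 active = mean inhibition across replicates above about 50%, limit read from the data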
SENP6 conf: SENP6 protease inhibitors, confirmation, biochemical, luminescence, single concentration | shares compounds with SENP7 inh | recombinant SENP6, Z-RLRGG-aminoluciferin luminescence | inhibition, % at 12.5 µM | 6,200 tested, 58% active | AID 488915, 2010
SENP7 confirm: SENP7 protease inhibitors, retest, confirmation, biochemical, luminescence, single concentration. shares compounds with SENP7 inh. recombinant SENP7, Z-RLRGG-aminoluciferin luminescence, 40 min. inhibition, % at 12.5 µM. 6,200 tested, 69% active. AID 488917, 2010
Casp3 select: caspase-3 protease inhibitors, confirmation, selectivity assay for SENP inhibitor project, biochemical, single concentration. purified caspase-3, Z-DEVD-aminoluciferin luminescence, 60 min. 6,200 tested, 60% active. shares compounds with SENP7 inh. inhibition, % at 12.5 µM. AID 488918, 2010;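 active = mean inhibition above about 50%, limit read from the data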;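 also: plate controls were enzyme with DMSO for no effect and wells without caspase-3 for full effect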
Target sequence (P42574 28-227 limits assumed): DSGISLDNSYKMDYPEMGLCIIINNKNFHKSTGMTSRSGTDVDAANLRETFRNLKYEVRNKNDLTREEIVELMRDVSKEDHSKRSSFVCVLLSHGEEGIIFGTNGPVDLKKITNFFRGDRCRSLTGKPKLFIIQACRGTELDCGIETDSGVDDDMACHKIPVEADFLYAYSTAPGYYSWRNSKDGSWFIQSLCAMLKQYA
Luc interf: interferes with luciferase luminescence in SENP counter-screen; shares compounds with SENP7 inh; Pre-incubated SENP8/Z-RLRGG-aminoluciferin, luciferase luminescence interference; inhibition, % at 12.5 µM; 6,200 tested, 39% active; AID 488919;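 active = mean inhibition above about 50% when retested at one dose, limit read from the data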;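 also: plate controls were DMSO wells with completed reaction for no effect and substrate without enzyme for full effect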
* marks the source's active call; other numbers are inactive results; · = no result shown. The list is not random: actives were taken first. Their share in the collection is about 3%.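 The calls were made as follows, unless noted: active = mean inhibition above about 50% in the one-dose retest (limit read from the data); inactive = the rest.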

SMILES | SENP8 block-1 | PPC-1+TRAIL kill | SENP6 block | SENP8 block-2 | SENP7 inh | TRAIL sens C8 | SENP8 confirm | SENP6 conf | SENP7 confirm | Casp3 select | Luc interf
COC(=O)c1sccc1-n1cc2c(c1-c1ccccc1)c(=O)n(C)c(=O)n2C | · | · | · | 20 | · | -19 | · | · | · | · | ·
CCn1c(SCc2ccccc2Cl)nc2ccccc21 | 17 | 15 | 59* | 32 | 17 | 7 | 42 | 44 | 71* | 27 | 20
O=C(/C=C/c1ccc(O)c(O)c1)NC(=O)c1ccccc1O | 69* | · | 74* | -7 | 59* | 42 | 0 | 64* | 90* | 38 | 74*
CC(=O)c1sc(NC(=O)c2ccccc2)nc1-c1ccccc1 | 63* | 24 | 75* | 0 | 61* | 19 | 19 | 71* | 88* | 51* | 54*
COc1ccc(C)cc1CN(C)c1ccc(S(=O)(=O)N2CCN(C)CC2)cn1 | -7 | · | -5 | -33 | 0 | -21 | · | · | · | · | ·
COCC(COS(N)(=O)=O)Cc1ccccc1 (stereo not given) | -10 | · | -17 | 13 | 8 | -3 | · | · | · | · | ·
Cn1cccc1/C=C1\SC(=Nc2ccccc2)NC1=O | 72* | -15 | 80* | 18 | 65* | 10 | 44 | 61* | 64* | 63* | 27
O=C(Nc1cccc2nsnc12)c1ccc2c(c1)OCCO2 | 66* | 26 | 77* | -273 | -20 | 13 | 11 | 83* | 98* | 88* | 27
N#C/C(=C\c1ccc(-c2nc3ccccc3s2)o1)C(N)=O | 16 | 2 | 31 | -348 | 49 | 16 | · | · | · | · | ·
O=C1CCCCC1Sc1nnc(-c2ccc3c(c2)OCO3)o1 (stereo not given) | 68* | 6 | 80* | -4 | 73* | 53* | 72* | 72* | 93* | 89* | 77*
Cc1ccc(C)c(N(C)C(=O)CCS(=O)(=O)c2cccc3nonc23)c1 | -10 | · | -8 | 12 | -5 | -25 | · | · | · | · | ·
Oc1ccc(/C=N/Nc2ncc(Br)cn2)c(O)c1 | 58* | 18 | 86* | 9 | 72* | 51* | 73* | 73* | 90* | 70* | 75*
Cc1cc(C(=O)Nc2ccc3c(c2)OCCO3)c2ccccc2n1 | 3 | -4 | -2 | 17 | 2 | -13 | · | · | · | · | ·
Oc1ccc(Br)cc1/C=N/Nc1ncc(-c2ccccc2)cn1 | 2 | 12 | -6 | -12 | 4 | 26 | · | · | · | · | ·
Cc1cccc(/C(N)=N/OC(=O)c2ccc(Br)o2)c1 | 70* | -4 | 80* | 12 | 78* | 1 | 53* | 77* | 94* | 86* | 31
CCOC(=O)c1csc(-c2sccc2Br)n1 | 94* | 16 | 94* | 23 | 98* | -1 | 96* | 98* | 102* | 97* | 93*
N=C1SC(c2ccccc2)C(=O)N1c1ncc(Cc2ccccc2Cl)s1 (stereo not given) | 9 | 6 | 15 | 9 | 2 | 6 | · | · | · | · | ·
O=C(CSCc1ccccc1)NNc1c(F)c(F)cc(F)c1F | -2 | · | 5 | 17 | 6 | 16 | · | · | · | · | ·
N#CC(=C1CCCC1)c1nc(-c2ccccc2)cs1 | 65* | 30 | 77* | 14 | 65* | 44 | 5 | 64* | 88* | 54* | 33
COc1ccc(/C=C/c2nc(-c3ccccc3O)n[nH]2)cc1OC | -4 | 21 | 67* | -117 | 43 | 1 | 65* | 63* | 85* | 19 | 48
N/C(=N\OC(=O)c1ccccc1[N+](=O)[O-])c1cccnc1 | -5 | 44 | -10 | 25 | -5 | -15 | · | · | · | · | ·
Cc1ccc(C(=O)O/N=C(\N)Cc2ccc([N+](=O)[O-])cc2)c(Cl)c1 | 2 | 0 | -7 | 21 | 7 | -1 | · | · | · | · | ·
Cc1cccc(NC(=S)Nc2cccc3ccccc23)c1 | 89* | · | 91* | -401 | 46 | 7 | -6 | -3 | -8 | 6 | 7
CC(C)CNC(=O)C1(C)CCCN1C(=O)c1cccnc1Oc1ccccc1 (stereo not given) | · | · | · | 6 | · | -12 | · | · | · | · | ·
O=[N+]([O-])c1cc(Cl)ccc1N1CCCC1 | -1 | 9 | -1 | 14 | 5 | -12 | · | · | · | · | ·
SMILES | SENP8 block-1 | PPC-1+TRAIL kill | SENP6 block | SENP8 block-2 | SENP7 inh | TRAIL sens C8 | SENP8 confirm | SENP6 conf | SENP7 confirm | Casp3 select | Luc interf
O=C(Nc1ccccn1)c1cc2ccccc2cc1O | 75* | · | 77* | 3 | 52* | 5 | 6 | 33 | 50 | 38 | 3
CN(C)CCCNc1c2c(nc3ccccc13)CCC2 | -2 | · | 6 | 19 | -2 | -6 | · | · | · | · | ·
O=C(NCCN1C(=O)S/C(=C\c2ccc(F)cc2)C1=O)c1cccc(S(=O)(=O)N2CCOCC2)c1 | -8 | 6 | 6 | 19 | -7 | -3 | · | · | · | · | ·
Nc1ccc2nc(-c3ccccn3)[nH]c2c1 | 38 | 20 | 52* | -406 | 52* | 38 | 42 | 51* | 79* | 82* | 49
Cc1ccccc1-c1nnc(SCC(=O)N(C)c2c(N)n(Cc3ccccc3)c(=O)[nH]c2=O)n1C | 6 | · | -19 | 16 | -6 | 2 | · | · | · | · | ·
N/C(=N\OCc1ccccc1)c1nonc1N | 55* | 9 | 61* | 22 | 69* | -2 | 62* | 61* | 89* | 83* | 72*
O=C(CCNC(=O)c1ccccc1)Nc1cccnc1 | -4 | 1 | 5 | 10 | 3 | 2 | · | · | · | · | ·
Cc1ccc(C(=O)CC2SC(N)=NC2=O)cc1 (stereo not given) | 3 | 7 | 2 | -23 | 77* | 8 | -7 | -2 | 3 | 1 | -7
O=S1(=O)N[C@@H](Cc2ccccc2)COc2ccc(Cl)cc21 | · | · | · | 0 | · | -17 | · | · | · | · | ·
CCOC(=O)CN1C(=O)N[C@@H](CCc2ccccc2)[C@@H](C(=O)OC)[C@H]1C | -6 | · | -11 | 19 | -12 | -11 | · | · | · | · | ·
